Laboratory results from PubChem BioAssay (NCI).
Compounds without any hit were thinned out: in the full panel of roughly 83,000, 20% have a hit.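 In brief: 96-well plates, 48 h treatment, single concentration, percent growth endpoint.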 The source made the active and inactive calls. The calls were made as follows: active = growth percent below 10; inactive = the rest.

Tested on: NCI-H23 lung
Test: NCI-60 one-dose screen, 48 h (100 = growth as untreated, 0 = no growth, -100 = all killed)
Conditions: 10 µM unless noted

| SMILES | growth |
| --- | --- |
| C[C@H](c1nc2ccc(C#N)cc2[nH]1)[C@H]1CC[C@H]2[C@@H]3CCC4=CC(=O)CC[C@]4(C)[C@H]3CC[C@]12C | 59.7% (inactive) |
| O=c1cc(C(F)(F)F)c2cc(-c3cc4ccccc4c(=O)o3)c(O)cc2o1 | 54.9% (inactive) |
| Nc1ccc(-c2ccncc2)cc1NC(=O)N1CCCC1 | 102% (inactive) |
| COc1cccc(-c2cn3nc(-c4cn(C)c5ccccc45)sc3n2)c1 | 90% (inactive) |
| CC(C)(C)c1ccc(S(=O)(=O)Oc2ccc(-c3sc4cc(OS(=O)(=O)c5ccc(C(C)(C)C)cc5)ccc4c3C(=O)c3ccc(OCCN4CCCCC4)cc3)cc2)cc1 | 93.3% (inactive) |
| CCN(CC)CCn1c2ccc(OC)cc2c2sc3cc(O)ccc3c(=O)c21 | 23.9% (inactive) |
| C=C1C(=O)O[C@H]2[C@H]1CC/C(COC(=O)NCc1ccc(Cn3c(=O)sn(-c4ccc(I)cc4)c3=O)cc1)=C\CC[C@@]1(C)O[C@@H]21 | 94.8% (inactive) |
| O=C(Nc1nc(Cl)nc(Nc2ccc(N3CCOCC3=O)cc2)n1)c1ccc(Cl)s1 | 88.1% (inactive) |
| COc1cc(OC)c2c(=O)c3c(CC=C(C)C)cc(OC)c(O)c3oc2c1 | 93.7% (inactive) |
| O=S(=O)(Nc1cc(Sc2nc3ccccc3s2)c(O)c2ccccc12)c1ccc2ccccc2c1 | 76.3% (inactive) |
| Nc1cccc(-c2ccc(COc3ccc(CC4SC(=O)NC4=O)cc3)cc2)c1 (stereo not drawn) | 70.5% (inactive) |
| COc1ccc(-c2nc(SCC(=O)Nc3nc4ccc(C)cc4s3)[nH]c(=O)c2C#N)cc1OC | 103% (inactive) |
| C=C1C(=O)O[C@@H]2C3C(=C(C)CC[C@@H]12)CC1O[C@]13C (stereo partly drawn) | 82.9% [6.75 µM] (inactive) |
| COc1cccc(CNc2c3ccccc3nc3ccccc23)c1OC | 32.4% (inactive) |
| Nc1c(Cl)cc(/C=C2\C=Cc3ccccc32)cc1Cl | 97.4% (inactive) |
| CSc1ccc2c3c(n(C[C@H](O)CO)c(=O)c2c1)-c1ccccc1C3=O | 38.1% (inactive) |
| COc1cc(-c2ccc[nH]2)[nH]c1/C=C1\N=C(C)C(CC(=O)OCC(C)(C)C)=C1C | -46.8% (active) |
| Brc1ccc(Nc2nc(Nc3cnc4ccccc4c3)c3[nH]cnc3n2)cc1 | 76% (inactive) |
| CS(=O)(=O)Nc1cc(-c2ccc3ncnc(Nc4ccc(F)c(Cl)c4)c3c2)ccc1Cl | 48.9% (inactive) |
| CSc1ccc2c3c(n(CCCn4ccnc4)c(=O)c2c1)-c1ccccc1C3=O | 30.7% (inactive) |

| SMILES | growth |
| --- | --- |
| O=C(/C=C/c1cn(-c2ccccc2)nc1-c1ccccc1)CCC(=O)NO | 99.3% (inactive) |
| O=C(/C=C/c1ccccc1)c1cccc2ccccc12 | 26.2% (inactive) |
| CCOC(=O)/C=C1\S/C(=N\Nc2cc(=O)[nH]c3ccc(Br)cc23)N(c2ccccc2)C1=O | 88.1% (inactive) |
| CC(=O)c1ccc(-n2cc(CN3CCN(c4cc5c(cc4F)c(=O)c(C(=O)O)cn5C4CC4)CC3)nn2)cc1 | 83.5% (inactive) |
| CS(=O)(=O)Nc1cc(-c2ccc3ncnc(Nc4ccc(OCc5ccccn5)c(Cl)c4)c3c2)cnc1Cl | -8.13% (active) |
| COc1ccc2c(c1)c(-c1nc(-c3ccc4ccccc4c3)cs1)cn2C | 87.1% (inactive) |
| CCOC(=O)c1c(C)nc2ccccc2c1/C=C/c1ccc(F)cc1 | 51.3% (inactive) |
| CC1(C)N=C(N)N=C(N)N1c1ccc(S(=O)(=O)Nc2nccs2)cc1 | 101% (inactive) |
| COC(=O)c1sccc1-c1cc(O)c(C(=O)Nc2ccccc2)s1 | 83% (inactive) |
| CCOC(=O)NC(=S)n1oc(=O)c2ccccc21 | 97.7% (inactive) |
| O=C1CCC(C(=O)N/N=C/c2cc(F)ccc2F)N1 (stereo not drawn) | 95.3% (inactive) |
| COc1ccccc1/C=C/C(=O)Nc1ccc(F)cc1 | 88.2% (inactive) |
| COc1ccc(/C=N/Nc2c3ccccc3nc3ccccc23)cc1 | 88.3% (inactive) |
| O=[N+]([O-])c1ccccc1Sc1ccccc1[N+](=O)[O-] | 93.7% (inactive) |
| C[C@@H]1CN(c2cnc(C(=O)Nc3cc(F)cc4cccnc34)cn2)C[C@H](C)N1 | 63% (inactive) |
| CC1(C)CC[C@]23CC[C@]4(C)[C@H](CC[C@@H]5[C@@]6(C)C/C(=C/O)C(=O)C(C)(C)[C@@H]6CC[C@]54C)[C@H]2[C@H]1OC3 | 99.1% (inactive) |
| c1cc(OCCCCCOc2cccc(-c3nc4ccccc4[nH]3)c2)cc(-c2nc3ccccc3[nH]2)c1 | 3% (active) |
| O=CN1N=C(c2cccc(Nc3ccnc4cc(Cl)ccc34)c2)CC1c1ccc(Cl)cc1 (stereo not drawn) | 1.81% (active) |
| COc1ccc(/C=C2\c3cc(OC)c(OC)c(OC)c3CC[C@@H]2O)cc1F | 37.3% (inactive) |

Tested on: NCI-H226 lung
Test: as above
Conditions: 10 µM unless noted

| SMILES | growth |
| --- | --- |
| C[C@H](c1nc2ccc(C#N)cc2[nH]1)[C@H]1CC[C@H]2[C@@H]3CCC4=CC(=O)CC[C@]4(C)[C@H]3CC[C@]12C | 78.4% (inactive) |
| O=c1cc(C(F)(F)F)c2cc(-c3cc4ccccc4c(=O)o3)c(O)cc2o1 | 68.4% (inactive) |
| Nc1ccc(-c2ccncc2)cc1NC(=O)N1CCCC1 | 98.1% (inactive) |
| COc1cccc(-c2cn3nc(-c4cn(C)c5ccccc45)sc3n2)c1 | 89.6% (inactive) |
| CC(C)(C)c1ccc(S(=O)(=O)Oc2ccc(-c3sc4cc(OS(=O)(=O)c5ccc(C(C)(C)C)cc5)ccc4c3C(=O)c3ccc(OCCN4CCCCC4)cc3)cc2)cc1 | 94.7% (inactive) |
| CCN(CC)CCn1c2ccc(OC)cc2c2sc3cc(O)ccc3c(=O)c21 | 112% (inactive) |
| C=C1C(=O)O[C@H]2[C@H]1CC/C(COC(=O)NCc1ccc(Cn3c(=O)sn(-c4ccc(I)cc4)c3=O)cc1)=C\CC[C@@]1(C)O[C@@H]21 | 89.6% (inactive) |
| O=C(Nc1nc(Cl)nc(Nc2ccc(N3CCOCC3=O)cc2)n1)c1ccc(Cl)s1 | 86.4% (inactive) |
| COc1cc(OC)c2c(=O)c3c(CC=C(C)C)cc(OC)c(O)c3oc2c1 | 99.3% (inactive) |
| O=S(=O)(Nc1cc(Sc2nc3ccccc3s2)c(O)c2ccccc12)c1ccc2ccccc2c1 | 94.1% (inactive) |
| Nc1cccc(-c2ccc(COc3ccc(CC4SC(=O)NC4=O)cc3)cc2)c1 (stereo not drawn) | 94.1% (inactive) |
| COc1ccc(-c2nc(SCC(=O)Nc3nc4ccc(C)cc4s3)[nH]c(=O)c2C#N)cc1OC | 83.6% (inactive) |
| C=C1C(=O)O[C@@H]2C3C(=C(C)CC[C@@H]12)CC1O[C@]13C (stereo partly drawn) | 88.2% [6.75 µM] (inactive) |
| COc1cccc(CNc2c3ccccc3nc3ccccc23)c1OC | 51.6% (inactive) |
| Nc1c(Cl)cc(/C=C2\C=Cc3ccccc32)cc1Cl | 98.7% (inactive) |
| CSc1ccc2c3c(n(C[C@H](O)CO)c(=O)c2c1)-c1ccccc1C3=O | 12.8% (inactive) |
| COc1cc(-c2ccc[nH]2)[nH]c1/C=C1\N=C(C)C(CC(=O)OCC(C)(C)C)=C1C | -55.5% (active) |
| Brc1ccc(Nc2nc(Nc3cnc4ccccc4c3)c3[nH]cnc3n2)cc1 | 64.1% (inactive) |
| CS(=O)(=O)Nc1cc(-c2ccc3ncnc(Nc4ccc(F)c(Cl)c4)c3c2)ccc1Cl | 70.1% (inactive) |
| CSc1ccc2c3c(n(CCCn4ccnc4)c(=O)c2c1)-c1ccccc1C3=O | 69.2% (inactive) |

| SMILES | growth |
| --- | --- |
| O=C(/C=C/c1cn(-c2ccccc2)nc1-c1ccccc1)CCC(=O)NO | 93.9% (inactive) |
| O=C(/C=C/c1ccccc1)c1cccc2ccccc12 | 41.2% (inactive) |
| CCOC(=O)/C=C1\S/C(=N\Nc2cc(=O)[nH]c3ccc(Br)cc23)N(c2ccccc2)C1=O | 84.1% (inactive) |
| CC(=O)c1ccc(-n2cc(CN3CCN(c4cc5c(cc4F)c(=O)c(C(=O)O)cn5C4CC4)CC3)nn2)cc1 | 69.6% (inactive) |
| CS(=O)(=O)Nc1cc(-c2ccc3ncnc(Nc4ccc(OCc5ccccn5)c(Cl)c4)c3c2)cnc1Cl | 21.2% (inactive) |
| COc1ccc2c(c1)c(-c1nc(-c3ccc4ccccc4c3)cs1)cn2C | 85.3% (inactive) |
| CCOC(=O)c1c(C)nc2ccccc2c1/C=C/c1ccc(F)cc1 | 73.9% (inactive) |
| CC1(C)N=C(N)N=C(N)N1c1ccc(S(=O)(=O)Nc2nccs2)cc1 | 101% (inactive) |
| COC(=O)c1sccc1-c1cc(O)c(C(=O)Nc2ccccc2)s1 | 90.9% (inactive) |
| CCOC(=O)NC(=S)n1oc(=O)c2ccccc21 | 102% (inactive) |
| O=C1CCC(C(=O)N/N=C/c2cc(F)ccc2F)N1 (stereo not drawn) | 99.2% (inactive) |
| COc1ccccc1/C=C/C(=O)Nc1ccc(F)cc1 | 98% (inactive) |
| COc1ccc(/C=N/Nc2c3ccccc3nc3ccccc23)cc1 | 83.4% (inactive) |
| O=[N+]([O-])c1ccccc1Sc1ccccc1[N+](=O)[O-] | 98.5% (inactive) |
| C[C@@H]1CN(c2cnc(C(=O)Nc3cc(F)cc4cccnc34)cn2)C[C@H](C)N1 | 44.8% (inactive) |
| CC1(C)CC[C@]23CC[C@]4(C)[C@H](CC[C@@H]5[C@@]6(C)C/C(=C/O)C(=O)C(C)(C)[C@@H]6CC[C@]54C)[C@H]2[C@H]1OC3 | 105% (inactive) |
| c1cc(OCCCCCOc2cccc(-c3nc4ccccc4[nH]3)c2)cc(-c2nc3ccccc3[nH]2)c1 | 10.2% (inactive) |
| O=CN1N=C(c2cccc(Nc3ccnc4cc(Cl)ccc34)c2)CC1c1ccc(Cl)cc1 (stereo not drawn) | 59.4% (inactive) |
| COc1ccc(/C=C2\c3cc(OC)c(OC)c(OC)c3CC[C@@H]2O)cc1F | 58.1% (inactive) |
